# DT40 TDP1 no CPT: qHTS for Inhibitors of human tyrosyl-DNA phosphodiesterase 1 (TDP1): qHTS in cells in absence of CPT; 420,000 compounds, 15% hits; DT40 Tdp1-/- hTDP1 cells, no CPT, ATP luminescence, 48 h; Potency, µM (titrated, usually from 46.2 µM), usual class: inhibitors; also: nearly all actives have a fitted effect of over 55% in size
#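 Readout: luminescence from CellTiter-Glo after 30 min in the dark at RT. Cells: DT40 Tdp1-/- with stable hTDP1, 400/well. Exposure: compounds alone, ≥48 hr, 37 °C.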
# HT1080 IDH1KD tx: HT-1080 IDH1 knockdown cell toxicity (counter line). HT-1080 IDH1 knockdown viability, ATP luminescence, 48 h. Potency, µM (titrated, usually from 46.1 µM), actives largely listed as cytotoxic. 360,000 compounds, 2% hits
#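 Assay cells: HT-1080 with IDH1 knockdown, 750 per well, RPMI/5% FBS. Exposure: 48 h at 37 °C following 2 h pre-incubation. Read: CellTiter-Glo luminescence; fitted concentration-response, curve class assigned.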
# TDP1 cell CPT: growth inhibition of DT40 Tdp1-/-;hTDP1 cells with camptothecin (screen for TDP1 inhibitors); 420,000 compounds, 12% hits; AID 686979; Potency, µM (series often up to 46.2 µM), most hits filed as inhibitors; chicken DT40 Tdp1-/-;hTDP1 cells + 20 nM CPT, ATP luminescence, 48 h; also: nearly all actives have a fitted effect of over 55% in size
#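 Cell growth measured by CellTiter-Glo luminescence after a minimum 48 h, 37 C compound exposure with 20 nM CPT in Tdp1-knockout DT40 cells stably expressing hTDP1, seeded 400/well; qHTS titration format.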
# HT1080NT lethal: kills 2HG-producing HT-1080-NT fibrosarcoma cells. AID 686970. 360,000 compounds, 1.6% hits. Potency, µM (doses to about 46.1 µM), most hits filed as cytotoxic. HT-1080-NT fibrosarcoma viability, CellTiter-Glo ATP luminescence, 48 h;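 also: NT is the 2HG producing partner of a matched IDH1 knockdown line; nearly all actives have a fitted effect of over 55% in size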
#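 HT-1080-NT fibrosarcoma cells (2HG-overproducing), 750 cells/well in RPMI with 5% FBS, dosed after 2 h and incubated 48 h at 37C. CellTiter-Glo luminescence normalized to DMSO and no-cell wells; concentration-response curves fitted and classed.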
# IL1B secr inh: inflammasome signaling inhibition, IL-1 beta readout | THP-1 LPS/ATP IL-1B secretion, AlphaLISA, 16 h; active compounds read low | activity change, % at 57.5 µM | 360,000 compounds, 4.7% hits | AID 743279; in the data active = activity change below about -50%; inconclusive = mostly about -30% to -49%
#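 THP-1 cells pretreated 1 hr with compounds (up to 57.5 uM final), then stimulated with LPS (250 ng/mL final) plus ATP (1.25 mM final); secreted IL-1B measured by AlphaLISA after 16 hr, decreased signal indicating inhibition.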
# A number is an active result; - = inactive; ? = inconclusive; . = no result shown. This is a sample that favours compounds with a hit; in the whole collection about 19% have one here. Unless noted, calls follow the shape of the dose curve; as a rule, active = well fitted curve in the direction sought with a large enough effect; inconclusive = small, poorly fitted or top-dose-only effect, or another doubt; inactive = no such curve, though single readings can be large; an effect the other way counts as inactive or inconclusive.
SMILES,DT40 TDP1 no CPT,HT1080 IDH1KD tx,TDP1 cell CPT,HT1080NT lethal,IL1B secr inh
C[C@@H]1CCCCO[C@H](CN(C)C(=O)Cc2ccccc2)[C@H](C)CN([C@@H](C)CO)C(=O)c2cc(NC(=O)Nc3ccc(F)cc3)ccc2O1,-,-,23.1µM,-,-
COc1ccc(NC(=O)CN(C)C(=O)CCCc2nc3ccccc3s2)cc1,?,-,-,-,-
NC(=O)COC(=O)c1ccccc1OCc1ccccc1Cl,-,-,?,-,-
Cc1ccc(C)c(N2CCN(C(=O)C(CC(C)C)NS(=O)(=O)c3ccc4nc(C)sc4c3)CC2)c1 (stereo unspecified),16µM,.,?,.,.
CCOc1ccc(/C=C2\CCc3ccccc3C2=O)cc1,?,?,-,-,-
CCOC(=O)C1CCCN(C(=O)C2CCCN(S(=O)(=O)c3ccc4c(c3)oc(=O)n4C)C2)C1 (stereo unspecified),?,-,-,-,-
CCOC(=O)c1c(NC(=O)c2cc(=O)c3cc(C)cc(C)c3o2)sc(C)c1C,-,.,-,.,.
OCC1(Cc2cccc(Cl)c2)CCCN(Cc2ccc(F)c(F)c2)C1 (stereo unspecified),?,26µM,23µM,-,-55
CC1=NN(C(=O)c2cc(C)nn2C)C(O)(C(F)(F)F)C1 (stereo unspecified),0.92µM,-,0.651µM,-,-
Nc1c(-c2ccc3c(c2)OCCO3)oc2ccccc2c1=O,?,-,-,-,-
Cc1ccc(S(=O)(=O)NCCC(=O)NCc2ccco2)cc1,-,-,-,-,-
COc1cc2c(cc1OC)C(c1ccc3c(c1)OCO3)C1=C(CC(C)(C)CC1=O)N2 (stereo unspecified),?,-,?,-,-54
CCN(CC)S(=O)(=O)c1ccc(C)c(NC(=O)Cc2ccc(S(=O)(=O)N3CCOCC3)s2)c1,21µM,-,?,-,-
CCCCNC(=O)CSc1nnc(-c2cccc(S(=O)(=O)N3CCOCC3)c2)o1,-,-,-,-,?
CCOCCCn1c(=NC(=O)c2cccs2)c(C#N)cc2c(=O)n3ccccc3nc21,-,-,-,-,-
CCN(CC)c1ccc(NC2CC(=O)N(CCc3ccc(OC)cc3)C2=O)cc1 (stereo unspecified),15µM,-,13µM,-,-
CCOC(=O)C1CCCN(C(=O)COC(=O)c2ccc(C#N)cc2)C1 (stereo unspecified),-,-,-,-,-
CC(Nc1nc(Nc2ccc(F)cc2)nc(SCC(N)=O)n1)c1ccccc1 (stereo unspecified),-,?,-,?,-60
CCOc1ccc(S(=O)(=O)N2CCN(C(=S)NCc3ccccc3)CC2)cc1,?,-,21µM,-,-
COc1ccc(C(CC(=O)N2CCCC2)c2c(OC)cc(OC)c3ccc(=O)oc23)cc1 (stereo unspecified),?,-,?,-,-
O=C(NCc1ccc2c(c1)OCO2)c1c(-c2ccccc2)sc2ccccc12,?,-,?,-,-
CC(=O)c1ccc(N2CCN(C(=O)c3cc4c(s3)CCCC4)CC2)cc1,?,-,23µM,-,-
CC(=O)c1c(C)oc2ccc(N(C(=O)c3ccncc3)S(=O)(=O)c3ccc(F)cc3C)cc12,7.31µM,.,10.3µM,.,.
O=C(c1ccc2c(c1)N(Cc1ccccc1F)C(=O)c1ccccc1S2)N1CCOCC1,-,-,-,-,-
CC(=O)Nc1cc(-c2ccc(N3CCN(C)CC3)cc2)cn2c(-c3ccc(S(C)(=O)=O)cc3)cnc12,21µM,-,15µM,-,-
SMILES,DT40 TDP1 no CPT,HT1080 IDH1KD tx,TDP1 cell CPT,HT1080NT lethal,IL1B secr inh
CC(Oc1ccc2c3c(c(=O)oc2c1)CCCC3)C(=O)NCCN1CCOCC1 (stereo unspecified),-,-,-,-,-
CCN(C(=O)COC(=O)c1cc(-c2cccs2)nc2ccccc12)C1CCS(=O)(=O)C1 (stereo unspecified),-,?,-,-,-54
COc1ccc(NS(=O)(=O)c2cccc(C(=O)NN=Cc3cc(Br)c(O)c(Br)c3)c2)cc1,-,-,-,-,-
Cc1ccc(S(=O)(=O)CCC(=O)N2CCN(c3ccc([N+](=O)[O-])cc3)CC2)cc1,10µM,-,18µM,-,-
C/C(=N\NC(=S)NCCc1ccccc1)c1cccs1,5.2µM,-,5.2µM,-,-
COc1ccc(-c2nc3ccccc3n3c(-c4ccccc4)c4c(=O)n(C)c(=O)n(C)c4c23)cc1,-,.,-,.,.
